Screens from PubChem.
This is a sample that favours compounds with a hit; in the whole collection about 3.4% have one here.
MITF primary – inhibitors of human MITF; AlphaScreen MITF homodimerization, bead proximity signal; O75030; actives 0.91% (n = 650,000); inhibition, % at 2.6 µM; in the data active means inhibition above about 50%;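 further: 0% = vehicle wells with protein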
GPR151 ag – activates the human receptor GPR151. Q8TDV0. PathHunter beta-arrestin GPR151 cells, luminescence. activation, % at 11.2 µM. actives 1% (n = 650,000); in the data active means activation above about 4.9%;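 further: 0% = median of compound wells and 100% = cells with positive control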
FBW7 activator – activators of human E3 ligase FBW7. AlphaScreen FBW7–phospho-cyclin E peptide binding, activator screen. AID 1259310. normalized activity (activation), % at 26.1 µM. actives 0.13% (n = 650,000). Q969H0; in the data active means normalized activity above about 1.9%;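 further: purified mutant Fbw7 with reduced substrate affinity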
Target sequence (Q969H0 whole entry, looked up): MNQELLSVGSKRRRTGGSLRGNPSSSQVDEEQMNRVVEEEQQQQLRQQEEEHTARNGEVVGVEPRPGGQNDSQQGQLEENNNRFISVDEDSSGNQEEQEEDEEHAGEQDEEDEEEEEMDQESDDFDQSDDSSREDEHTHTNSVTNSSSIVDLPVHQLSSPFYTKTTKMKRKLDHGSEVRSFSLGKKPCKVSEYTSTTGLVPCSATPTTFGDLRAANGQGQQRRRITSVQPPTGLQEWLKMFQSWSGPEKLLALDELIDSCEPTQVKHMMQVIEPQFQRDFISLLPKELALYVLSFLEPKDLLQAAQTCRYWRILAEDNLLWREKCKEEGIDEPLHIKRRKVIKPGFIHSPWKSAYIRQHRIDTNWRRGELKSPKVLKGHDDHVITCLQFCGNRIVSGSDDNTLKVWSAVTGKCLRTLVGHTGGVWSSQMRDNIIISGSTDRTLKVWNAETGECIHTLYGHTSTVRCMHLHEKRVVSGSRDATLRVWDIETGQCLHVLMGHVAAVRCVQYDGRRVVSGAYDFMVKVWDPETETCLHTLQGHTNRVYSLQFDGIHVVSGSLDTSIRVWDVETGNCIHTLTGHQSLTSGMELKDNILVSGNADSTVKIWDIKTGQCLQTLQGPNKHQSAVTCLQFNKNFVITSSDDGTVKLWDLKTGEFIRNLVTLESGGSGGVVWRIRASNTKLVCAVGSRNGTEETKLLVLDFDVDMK
TEAD-YAP block – TEAD-YAP interaction inhibition; HEK-TIYL cells, TEAD-Gal4/YAP UAS-luciferase luminescence; inhibition, % at 9.12 µM; actives 1.4% (n = 640,000); AID 1259422; in the data active means inhibition above about 32%;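 further: 0% = median of test compound wells and 100% = reference inhibitor wells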
Numbers without * were called inactive.

SMILES | MITF primary | GPR151 ag | FBW7 activator | TEAD-YAP block
O=C(CN1C(=O)/C(=C\c2cccs2)SC1=S)Nc1ccc([N+](=O)[O-])cc1O | -4 | 0 | 0 | 10
C/C(=C\c1ccccc1)c1nc2c(=O)n(C)c(=O)nc-2n(C)n1 | -8 | -4 | 0 | 34*
CCCCCCCCCCCCC[N+](C)(C)Cc1ccccc1 | 24 | 1 | 0 | 38*
Cc1cc([N+](=O)[O-])ccc1NC(=O)/C(C#N)=C/c1cccc([N+](=O)[O-])c1 | 9 | 0 | 0 | 4
Cc1nc(=O)c(-c2ccccc2)c(C)n1-c1ccc(C(=O)O)cc1 | 5 | -1 | 1 | 3
O=C(NCCCO)c1ccc(/C=N/O)nc1 | 19 | 0 | 0 | 3
COc1cccc(/C=N/NC(=O)C(=O)N/N=C/c2cccc(OC)c2O)c1O | -205 | 0 | -1 | 13
CC(C)n1cnc2c(NC3CCN(Cc4ccccc4)CC3)nc(-c3ccc(C(=O)N4CCN(C)CC4)cc3)nc21 | -1 | 2 | 0 | 58*
CCCNC(=O)Cn1cnc2sc(C(=O)NC(C)C)c(C)c2c1=O | 4 | 1 | 0 | 3
CCOc1cc(C2C(C#N)=C(N)Oc3c2ccc2ccccc32)cc(Br)c1O (centres undefined) | 1 | 0 | 0 | 65*
Cc1noc(C)c1CN1CCN(C(=O)/C=C/c2ccc3c(c2)OCO3)CC1 | 4 | 0 | 0 | 4
C=CCNS(=O)(=O)Cc1ccccc1Cl | 0 | 0 | 0 | 5
CCN(CC)c1ccc(/C=N/Nc2ncnc(N)c2[N+](=O)[O-])cc1 | -13 | -9 | -1 | 91*
Oc1c(C(c2ccc(F)cc2)N2CCOCC2)ccc2cccnc12 (centres undefined) | 27 | 1 | -2 | 76*
Cc1ccccc1Nc1nc(Cl)c(C=O)s1 | 6 | 0 | 0 | 40*
O=C(NCCCN1CCCC1=O)c1cc(N2CCN(Cc3ccc4c(c3)OCO4)CC2)nc2ccccc12 | 5 | 3 | 0 | -1
COc1ccc(OC)c(-n2c(O)c(C=Nc3ccc(Cl)cc3)c(=O)[nH]c2=S)c1 | -3 | -1 | 0 | 6
O=c1/c(=C\c2ccc(O)cc2)sc2nc3ccccc3n12 | 19 | -10 | 2.0* | 73*
N#Cc1nc(COc2ccc(Br)cc2)oc1NCc1ccco1 | 5 | 1 | 23* | 6
O=C(NCC1CCCO1)c1ccc2c(=O)n(Cc3ccco3)c(SCC(=O)N3CCN(c4ccccc4)CC3)nc2c1 (centres undefined) | -2 | 0 | 0 | 35*
O=[N+]([O-])c1ncn(Cc2cccc(Cl)c2)n1 | 1 | 1 | 0 | 2
O=C(Nc1cc(C(F)(F)F)ccc1N1CCCC1)c1cc([N+](=O)[O-])ccc1Cl | 7 | -1 | 0 | 86*
COc1cc(/C=C/C(=O)OCC(=O)NC(C)(C)C)ccc1OCC#N | -7 | -2 | 0 | -7
CC(C)n1cc(/C=C2\C(=O)NC(=O)N(c3ccc4c(c3)OCO4)C2=O)c2ccccc21 | -3 | 1 | 0 | -11
CNC(=O)CN(c1cccc(Cl)c1Cl)S(C)(=O)=O | 19 | 0 | 0 | -1
SMILES | MITF primary | GPR151 ag | FBW7 activator | TEAD-YAP block
CCOC(=O)c1ccc(S(=O)(=O)Nn2c(SCC(=O)Nc3ccc(C)cc3)nc3ccccc3c2=O)cc1 | 11 | 2 | 0 | 0
C=CCOc1ccc(C=C2C(=O)N(C)C(=S)N(C)C2=O)cc1I | 13 | -1 | 0 | 15
CCC(=O)Oc1ccc(C(=O)Nc2ccc(C)cc2Br)cc1 | -2 | 0 | 0 | 50*
Cc1ccc2c(c1)Cc1nc3ccccc3nc1-2 | -1 | -10 | 0 | 65*
COC(=O)c1c(C)oc2ccc(NS(=O)(=O)c3ccc(C)cc3)cc12 | -1 | 1 | 0 | 56*
O=C1CC(N2CCCCC2)C(=O)N1c1cc(Cl)cc(Cl)c1 (centres undefined) | -7 | 4 | 0 | 46*
COc1ccc(C(=O)N/N=C(\C)CC(=O)NCc2ccco2)cc1OC | -8 | 0 | 0 | 35*
CC(=O)NC(c1ccc(C)cc1)c1cc([N+](=O)[O-])c2cccnc2c1O (centres undefined) | 31 | 1 | -1 | -10
COc1ccc(CN2CCN(C(=O)c3ccco3)CC2)cc1 | 39 | 1 | 0 | -4
CSc1cccc(CNCc2c(C(=O)N3CCCN(C)CC3)nc3sccn23)c1 | -9 | 3 | 0 | -13
CN(C)S(=O)(=O)c1cccc(NC(=S)Nc2ccccc2C#N)c1 | -3 | 1 | 0 | 87*
Cc1c(C(=O)OCc2ccccc2)[nH]c2c1C(=O)CC(c1ccco1)C2 (centres undefined) | 15 | 0 | 0 | 57*
O=C(Nc1ccc(-c2nc3ccccc3o2)cc1)C1CCN(CCCn2cccn2)CC1 | -9 | 4 | 0 | 78*
COc1ccccc1C(=O)NNC(=S)NC(=O)c1ccc(Cl)cc1Cl | 8 | 0 | 5.1* | 9
CSc1ccccc1C(=O)Nc1nc2nc(C)cc(C)c2s1 | 3 | 0 | 8.8* | -12
Cc1cc(N2CCN(CCOc3ccccc3)CC2)n2c(nc3ccccc32)c1C#N | -4 | 0 | 0 | -4
c1c2c(cc3sc(N4CCCC4)nc13)OCCO2 | -1 | -8 | 0 | 72*
COC(=O)c1ccc(C)c(NS(=O)(=O)c2ccc(OC)cc2)c1 | 5 | -1 | 0 | 66*
COc1ccc(CCN2C(=O)c3ccc(Oc4ccc([N+](=O)[O-])cc4)cc3C2=O)cc1OC | -20 | 0 | 0 | 9
OCCNc1nc(Nc2ccccn2)nc2c1ncn2-c1ccsc1 | -5 | 1 | 0 | 69*
CCOCCCNS(=O)(=O)c1ccc([N+](=O)[O-])cc1 | 11 | -1 | 0 | 2
COc1ccc(N=c2oc3ccccc3cc2-c2nc3ccccc3[nH]2)cc1 | 10 | -10 | 0 | 38*
CNc1nc(N/N=C/c2ccc(OC)c(OC)c2)nc(Nc2cccc(C(F)(F)F)c2)n1 | 0 | 2 | 0 | 53*
Cc1nnc(N(CC2CCCO2)C(=O)c2ccno2)s1 (centres undefined) | 8 | 2 | 0 | 10
CCCCC(=O)Nc1ccccc1-c1nnn(CC(=O)Nc2ccccc2)n1 | -5 | 1 | 0 | -3
SMILES | MITF primary | GPR151 ag | FBW7 activator | TEAD-YAP block
Oc1c(C(c2cccs2)N2CCOCC2)cc(Cl)c2cccnc12 (centres undefined) | 7 | 0 | 0 | 57*
CCN(Cc1ccccc1)Cc1ccc(C(=O)NCCn2nc(C)cc2C)c(=O)[nH]1 | -13 | -1 | 0 | -12
Cc1ccc2oc3nn(-c4ccccc4)c(=O)c-3cc2c1 | 9 | -1 | 1 | 53*
O=C1CC(=O)N(c2ccc(F)c(Cl)c2)N1 | 15 | 1 | 0 | 7
CCN(CC)c1ccc(/C=C2/SC(=S)N(CCC(=O)OC)C2=O)cc1 | 16 | 0 | 0 | 62*
COc1cc(N=Cc2c(O)n(-c3ccccc3F)c(=O)[nH]c2=O)cc(OC)c1 | 12 | 1 | 0 | -23
CCc1ccc(-c2csc(NC(C)=O)n2)cc1 | 0 | 3 | 0 | -50
O=Cc1ccccc1Nc1cc(NC(=O)Cc2ccc3c(c2)OCO3)ncc1Cl | 14 | -1 | 0 | 57*
Cc1ccc(S(=O)(=O)Cc2ccc(C(=O)N3CCN(c4ccccc4)CC3)o2)cc1 | 16 | 0 | 0 | 40*
Cc1cccc(OCc2nc3ccc(-c4ccnc(N)n4)cc3[nH]2)c1 | 7 | 0 | 0 | 57*
Cc1ccc(S(=O)(=O)N2CCc3ccccc32)cc1C(N)=O | 10 | 1 | 0 | 3
COc1ccc(CCCC(=O)N/N=C/c2cccc(OC)c2O)cc1C | -7 | 0 | 0 | 42*
